This passage reports cytotoxicity call results from the antibiotic and cytotoxicity screens of Wong et al. (2023).

About 3,300 (8.5%) of roughly 39,000 compounds were called active. The list comes from a sample in which actives are over-represented; it also holds similar structures and randomly drawn compounds.

The experiment concerns HepG2. Briefly: cytotoxicity call (relative viability < 0.9). To be noted: 10 µM.
Take `Cc1noc(C)c1NC(=O)N[C@@H]1C=C[C@@H](CC(=O)N2CCN(C)CC2)O[C@@H]1CO`: the cytotoxicity call was “inactive”. Regarding `C[C@H](CO)N1C[C@H](C)[C@@H](CN(C)C(=O)Nc2ccccc2C(F)(F)F)OCc2cnnn2CCCC1=O`, the cytotoxicity call was “inactive”. Take `CC(C)NC(=O)Nc1ccc2c(c1)C(=O)N([C@H](C)CO)C[C@H](C)[C@H](CN(C)C(=O)Nc1ccccc1)OCCCC[C@H](C)O2`: the cytotoxicity call is “inactive”.

Consider `COCC(=O)Nc1ccc2c(c1)C(=O)N(C)[C@@H]1CC[C@H](CC(=O)NC3Cc4ccccc4C3)O[C@H]1CO2`, for which the cytotoxicity call is “inactive”. For `C[C@@H]1CCCCO[C@H](CN(C)CC2CCCCC2)[C@H](C)CN([C@@H](C)CO)C(=O)c2cc(NC(=O)Nc3ccc(C(F)(F)F)cc3)ccc2O1`, the cytotoxicity call is “active”. Regarding `COc1ccc(NC(=O)Nc2ccc3c(c2)C(=O)N([C@H](C)CO)C[C@@H](C)[C@@H](CN(C)Cc2ccncc2)OCCCC[C@H](C)O3)cc1`, the cytotoxicity call was “inactive”. In the case of `C[C@@H](NC(=O)C[C@@H]1C=C[C@H](NC(=O)CN2CCOCC2)[C@H](CO)O1)c1ccccc1`, the cytotoxicity call is “inactive”. With `Cc1ccc(S(=O)(=O)Nc2cccc3c2O[C@@H](CN(C)Cc2ccc(Oc4ccccc4)cc2)[C@H](C)CN([C@H](C)CO)C3=O)cc1` the entry was “inactive”; with `Cc1ccc(NC(=O)c2cc(=O)[nH]c(=O)[nH]2)cc1`, “inactive”; with `COc1cc(-c2cc(=O)c3c(s2)N(c2ccc(OC)c(OC)c2)[C@@H](c2ccc(O)c(OC)c2)CC3=O)ccc1O`, “inactive”. As for `CC=C1C2C=C(C)CC1(N)c1ccc(=O)[nH]c1C2` (stereo not given), the cytotoxicity call was “inactive”. Regarding `Cc1ccc(=O)[nH]n1`, the cytotoxicity call is “inactive”.

As to `C=CCC[C@H](Cc1ccc(F)cc1)C(=O)O[C@@H](CNC(=O)[C@H](CC=C)CC(=O)N(CCO)Cc1ccccc1)c1ccccc1`, the cytotoxicity call is “inactive”.

For `C[C@H](CO)N1C[C@H](C)[C@H](CN(C)Cc2ccc(C(=O)Nc3ccccc3N)cc2)Oc2ccc(NC(=O)Nc3ccccc3)cc2C1=O`, the cytotoxicity call is “inactive”.

Turning to `CC(C)NC(=O)N(C)C[C@@H]1Oc2cc(C#Cc3cccc(F)c3)ccc2S(=O)(=O)N([C@H](C)CO)C[C@H]1C`, the cytotoxicity call is “inactive”. On to `C[C@@H]1CCCCO[C@@H](CN(C)CC2CCCCC2)[C@H](C)CN([C@H](C)CO)C(=O)c2cc(NS(=O)(=O)c3ccccc3)ccc2O1`, for which the cytotoxicity call was “inactive”. Turning to `C[C@@H]1CCCCO[C@@H](CN(C)C(=O)Nc2ccc(C(F)(F)F)cc2)[C@@H](C)CN([C@H](C)CO)C(=O)c2cc(NS(=O)(=O)c3cccs3)ccc2O1`, the cytotoxicity call was “inactive”. With `CCCC(=O)Nc1ccc(-c2nc3cc(C(C)C)ccc3o2)cc1` the entry was “inactive”; with `C[C@@H]1CN([C@H](C)CO)C(=O)c2cc(NC(=O)C3CC3)ccc2O[C@H]1CN(C)Cc1ccc(-c2ccccc2)cc1`, “inactive”; with `COc1ccc(NC(=O)N(C)C[C@@H]2Oc3ccc(NS(=O)(=O)c4c(C)noc4C)cc3C(=O)N([C@@H](C)CO)C[C@@H]2C)cc1`, “active”. With `C[C@@H]1CN([C@@H](C)CO)C(=O)c2cc(NS(=O)(=O)c3ccc(F)cc3)ccc2O[C@@H](C)CCCCO[C@H]1CN(C)C(=O)Nc1ccccc1`, the cytotoxicity call is “inactive”. For `C[C@H](CO)N1C[C@H](C)[C@H](CN(C)C(=O)Nc2ccc(F)cc2)OCCCC[C@H](C)Oc2ccc(NS(=O)(=O)c3ccc(F)cc3)cc2C1=O`, the cytotoxicity call is “inactive”. Turning to `C[C@@H]1CN([C@@H](C)CO)C(=O)c2cc(NC(=O)Nc3cccc4ccccc34)ccc2O[C@H]1CN(C)Cc1ccc(C(F)(F)F)cc1`, the cytotoxicity call was “active”. Under `NC[C@@H]1O[C@H](C23CC4CC(CC(C4)C2)C3)Cc2c1ccc(O)c2O` stands “inactive”; under `C[C@@H]1CCCCO[C@@H](CN(C)Cc2ccc(C(F)(F)F)cc2)[C@H](C)CN([C@H](C)CO)C(=O)c2cc(NC(=O)CCCN(C)C)ccc2O1`, “inactive”; under `Cc1cccnc1[C@H](c1ccc(F)cc1)N(C)C(=O)C1CCN(CCOc2ccc(Cl)cc2Cl)CC1`, “inactive”. With `CC(C)c1cc(N2CC[C@@H](N)C2)nc(N)n1` the entry was “inactive”; with `C[C@@H]1CN([C@@H](C)CO)C(=O)Cc2cc(NC(=O)Nc3cccc4ccccc34)ccc2O[C@@H]1CN(C)C(=O)NC1CCCCC1`, “active”; with `C[C@H](O)[C@H](O)[C@@H](O)[C@@H](O)/C=N/NC(=O)c1cccc(C(=O)NO)c1`, “inactive”. Consider `C[C@@H]1CN([C@H](C)CO)C(=O)Cc2cc(NC(=O)NC3CCCCC3)ccc2O[C@@H]1CN(C)Cc1ccc(C(=O)Nc2ccccc2N)cc1`, for which the cytotoxicity call is “active”. As to `COc1cccc2c1C(=O)c1c(O)c3c(c(O)c1C2=O)CC(O)(C(=O)CO)CC3OC1CC(N)C(O)C(C)O1` (stereo not given) [listing 1 of 2 here], the cytotoxicity call was “active”. Turning to `COc1cc(OC)cc(C(=O)OCCCN2CCN(CCCOC(=O)c3cc(OC)cc(OC)c3)CC2)c1`, the cytotoxicity call was “inactive”. With `C[C@@H]1COCCC(=O)N1`, the cytotoxicity call is “inactive”. Turning to `COc1ccc(C#Cc2ccc3c(c2)[C@]2(C(=O)N3)[C@H](c3ccccc3OCCO)N3[C@H](c4ccccc4)[C@H](c4ccccc4)OC(=O)[C@H]3[C@@H]2C(=O)O)cc1`, the cytotoxicity call was “inactive”. On to `COc1ccc(S(=O)(=O)N(C)C[C@@H]2Oc3ccc(NS(=O)(=O)c4cn(C)cn4)cc3CC(=O)N([C@@H](C)CO)C[C@@H]2C)cc1`, for which the cytotoxicity call is “inactive”. With `CN(C)CC#Cc1ccc([C@@H]2[C@@H](CO)N3C(=O)CN(C(=O)CN(C)C)C[C@@H]23)cc1` the entry was “inactive”.

For the compound `COc1cccnc1N`, the cytotoxicity call is “inactive”. With `C[C@@H]1CCCCO[C@H](CN(C)C(=O)Nc2ccc(F)cc2)[C@H](C)CN([C@H](C)CO)C(=O)c2cc(NC(=O)c3ccncc3)ccc2O1`, the cytotoxicity call was “inactive”. As for `C[C@@H]1CN([C@@H](C)CO)S(=O)(=O)c2ccc(C#CCN(C)C)cc2O[C@H]1CN(C)Cc1ccccn1`, the cytotoxicity call was “inactive”. With `CN(C)C(=O)C[C@@H]1CC[C@@H](NC(=O)C2CCOCC2)[C@@H](CO)O1` the entry was “inactive”. With `COc1ccc(-n2nc(C(=O)NCC(=O)N3CCN(c4ccccc4)CC3)c3ccccc3c2=O)c(OC)c1` the entry was “inactive”; with `CN1CCN(C(=O)C[C@@H]2CC[C@@H]3[C@H](COC[C@H](O)CN3S(=O)(=O)c3cccc(Cl)c3)O2)CC1`, “inactive”. On to `C[C@@H]1CCCCO[C@@H](CN(C)Cc2ccc(Cl)c(Cl)c2)[C@@H](C)CN([C@@H](C)CO)C(=O)c2cc(NC(=O)Nc3ccccc3)ccc2O1`, for which the cytotoxicity call is “inactive”. On to `O=C(/C=C/c1cccc(-c2cn(CC[C@@H]3OC(=O)[C@H](Cc4ccccc4)N4CC5=CC(=O)[C@H](C6CC6)[C@H]5[C@H]34)nn2)c1)NO`, for which the cytotoxicity call was “inactive”. Take `NC[C@H]1COC2(CCCCC2)O1`: the cytotoxicity call is “inactive”. With `COc1ccc2c(c1)OCC(Cc1ccc(OC)c(OC)c1)C2=O` (stereo not given) the entry was “active”. Consider `O=C(C[C@@H]1C=C[C@@H](NC(=O)c2cnccn2)[C@H](CO)O1)NCc1ccccc1F`, for which the cytotoxicity call was “inactive”. With `C[C@H](CO)N1C[C@H](C)[C@H](CN(C)C(=O)Nc2ccccc2)OCCCC[C@H](C)Oc2ccc(NS(=O)(=O)c3cccs3)cc2C1=O` the entry was “inactive”; with `C[C@@H]1CN([C@H](C)CO)S(=O)(=O)c2ccc(C#C[C@@H](C)O)cc2O[C@H]1CN(C)C(=O)c1ccccc1`, “inactive”.

As to `COc1ccc(CN2CCN(C(c3ccc(F)cc3)c3ccc(F)cc3)CC2)c(OC)c1OC.Cl`, the cytotoxicity call was “active”.

On to `NS(=O)(=O)c1ccc(Cl)cc1[N+](=O)[O-]`, for which the cytotoxicity call is “inactive”. Regarding `CCOP(=O)(CC(=O)O[C@H]1[C@@H]2OC(=O)[C@@H](Cc3ccc4ccccc4c3)C/C=C\C[C@H](Cc3ccc4ccccc4c3)C(=O)O[C@H]2[C@@H](OC)O[C@@H]1COC(=O)NCCCCCC(=O)NO)OCC`, the cytotoxicity call is “inactive”. Regarding `COc1cccc2c1C(=O)c1c(O)c3c(c(O)c1C2=O)CC(O)(C(=O)CO)CC3OC1CC(N)C(O)C(C)O1` (stereo not given) [listing 2 of 2 here], the cytotoxicity call was “active”. Take `Cc1noc(C)c1S(=O)(=O)Nc1cccc2c1O[C@@H](CN(C)S(=O)(=O)c1ccc(F)cc1)[C@@H](C)CN([C@H](C)CO)C2=O`: the cytotoxicity call is “inactive”.

Regarding `C[C@@H]1CC=CC[C@@H](c2cccc(Cl)c2)NC(=O)[C@H](Cc2ccccc2)N(C)C(=O)c2ccccc2O1`, the cytotoxicity call was “inactive”. Consider `C[C@@H]1CN([C@H](C)CO)C(=O)Cc2cc(NC(=O)CCC(F)(F)F)ccc2O[C@H]1CN(C)Cc1ccc(Cl)c(Cl)c1`, for which the cytotoxicity call is “inactive”. With `C[C@@H]1CN([C@@H](C)CO)S(=O)(=O)c2ccc(C#Cc3ccccc3)cc2O[C@@H]1CN(C)C(=O)CN(C)C`, the cytotoxicity call was “active”. For the compound `O=C(C[C@@H]1C[C@@H]2c3cc(NS(=O)(=O)c4ccc(F)cc4)ccc3O[C@@H]2[C@H](CO)O1)NCc1ccccc1`, the cytotoxicity call was “inactive”. Regarding `COc1ccc(-c2cc(=O)c3c(O)cc(OC)c(OC)c3o2)c(OC)c1`, the cytotoxicity call was “inactive”. Turning to `Nc1c2ccccc2nc2ccccc12`, the cytotoxicity call was “active”.

For the compound `C[C@H]1CN([C@@H](C)CO)C(=O)c2cc(NC(=O)CCN3CCOCC3)ccc2O[C@@H]1CN(C)C(=O)NC1CCCCC1`, the cytotoxicity call was “inactive”. Consider `COc1ccc(S(=O)(=O)Nc2ccc3c(c2)CC(=O)N([C@H](C)CO)C[C@H](C)[C@H](CN(C)Cc2ccc(Cl)c(Cl)c2)O3)cc1`, for which the cytotoxicity call was “active”.

As to `CC(C)(C)NC(=O)C1CN(Cc2cccnc2)CCN1CC(O)CC(Cc1ccccc1)C(=O)NC1c2ccccc2CC1O` (stereo not given), the cytotoxicity call was “active”. For the compound `C[C@H](O)C#Cc1ccc2c(c1)O[C@@H](CN(C)C(=O)c1ccncc1)[C@@H](C)CN([C@@H](C)CO)S2(=O)=O`, the cytotoxicity call was “inactive”. `O=C(Nc1cccc2cccnc12)[C@@H]1[C@H](c2ccc(Br)cc2)CC(=O)N1C(=O)OCc1ccccc1`: the cytotoxicity call was “inactive”.
